High-throughput results from PubChem BioAssay.
Most compounds without a hit are left out; they make up all but 2.6% or so of the library.
KCNH2 3.1 block – qHTS for Inhibitors of KCHN2 3.1: Mutant qHTS; 340,000 tested, 0.95% active; Potassium voltage-gated channel subfamily H member 2, brain isoform KCNH2 3.1 (human); U2OS KCNH2 3.1, thallium flux FluxOr; active compounds read low; activity change, % (tested at about 1.8 µM);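 active = maximum activity change below -70%; inconclusive = maximum activity change from -70% to -50%; inactive = maximum activity change above -50%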;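 also: thallium influx rate constant from kinetic fluorescence after stimulation buffer; % is scaled to controls: 0 for no effect and ±100 for the full control effect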
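Thallium flux via FluxOr fluorescence (Red40 quencher, 45 min loading) in U2OS cells virally expressing the KCNH2 3.1 isoform (1.77 x 10^8 /mL virus, overnight at 37 C). Rate constants from 2-min kinetic reads post-stimulation, normalised to positive and negative controls.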
TRPV1 potentiator – HTS Assay for Compounds that Act as Potentiators of the Vanilloid Receptor 1. potentiation, % at 8.33 µM. Transient receptor potential cation channel subfamily V member 1 (Homo sapiens), Q8NER1. TRPV1-expressing cells, Fluo-8 calcium influx, capsaicin EC20 potentiation. 320,000 tested, 0.02% active; in the data active = potentiation above about 80%; inconclusive = between about 30% and that limit; also: 0% is about no effect
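TRPV1-expressing cells were cultured overnight at 35.5C and loaded with Fluo-8 calcium dye for 40 to 90 min at room temperature. After a 10 s baseline, compound was added and calcium influx was read kinetically for 3 min (ex 480/em 520 nm).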
KCNH2 WT inh – qHTS for Inhibitors of KCHN2 3.1: Wildtype qHTS | U2OS, BacMam KCNH2, thallium flux FluxOr; active compounds read low | activity change, % at 1.84 µM | 340,000 tested, 0.37% active | AID 720551, 2013;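 active = maximum activity change below -70%; inconclusive = maximum activity change between -70% and -50%; inactive = maximum activity change above -50%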; also: % is scaled to controls: 0 for no effect and ±100 for the full control effect
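U2OS cells transduced with wild-type KCNH2 virus are loaded with FluxOr dye for 45 min, and thallium flux is measured in kinetic reads before and after stimulation buffer. Rate constants are normalized to DMSO controls.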
p53 reactivator – qHTS assay for re-activators of p53 using a Luc reporter; H1299 p53-A138V BP100-luciferase reporter, luminescence, 24 h; Potency, µM (doses to about 92.2 µM), without a hit: at the top dose activity change, positive = activation, hits mostly activators; 320,000 tested, 0.063% active; AID 504706, 2011; active = well fitted activation curve with a large enough effect; inconclusive = small, poorly fitted or top-dose-only effect; inactive = no such curve, though single readings can be large or run the other way; also: potency is read from the fitted curve at half-maximal effect; % of control where 0% means no effect; nearly all actives have a fitted effect of over 45% in size
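p53-null H1299 cells stably carrying temperature-sensitive p53-A138V and a BP100-luciferase reporter were pinned with compounds (4-point, 1:5 series) and held 24 hrs at 37 deg C. Luminescence was read 10 min after detection reagent.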
ClpP mod – qHTS Assay for Activators of ClpP | AID 651965, 2013 | ATP-dependent Clp protease proteolytic subunit (Bacillus subtilis (strain 168)), P80244 | purified B. subtilis ClpP, FRET peptide cleavage, 20 min | Potency, µM (highest dose often 57.5 µM), inactives show at the highest dose activity change, negative = active | 340,000 tested, 1.9% active; active = well fitted falling curve with a large enough effect; inconclusive = small, poorly fitted or top-dose-only effect; inactive = no such curve, though single readings can be large or run the other way; also: potency is read from the fitted curve at half-maximal effect; the source files actives as falling curves though it sought activators and does not explain the sign; nearly all actives have a fitted effect of over 65% in size
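Purified B. subtilis ClpP, 10 microg/mL final in Tris/HCl pH8 with KCl, BSA, glycerol and Tween-20, cleaved an Abz/nitrotyrosine-quenched decapeptide. Fluorescence (ex 320, em 430) was read at 0 and 20 min at room temperature. Delta was normalized to 5.8 microM ADEP and DMSO/no-enzyme controls.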
TRPV1 agonist – HTS Assay for Compounds that Act as Agonists of the Vanilloid Receptor 1; TRPV1-expressing cells, Fluo-8 calcium influx, agonist mode; 320,000 tested, 0.19% active; activation, % at 8.33 µM; in the data active = activation above about 80%; inconclusive = between about 30% and that limit; also: 0% is about no effect
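Cells expressing TRPV1 were dye-loaded with Fluo-8 and read kinetically: 10 s baseline, 3 min after compound (agonist portion), then 2 min after EC20 capsaicin (allosteric enhancer portion). Calcium-bound dye fluorescence at 480/520 nm.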
* marks the source's active call; other numbers are inactive results.

Screening Cc1ccc(S(=O)(=O)N2CCOCC2)cc1NC(=O)COC(=O)CNC(=O)c1ccccc1 returned KCNH2 3.1 block -98*, TRPV1 potentiator -4, KCNH2 WT inh 6, p53 reactivator 4%, ClpP mod 2% and TRPV1 agonist 5.
N#Cc1ccc(CN(Nc2ccccc2)c2ccccc2)cc1 was read as KCNH2 3.1 block inconclusive, KCNH2 WT inh 7 and ClpP mod 1%.
Screening Nc1ccc(-c2nc3ccc(-c4nc5ccccc5o4)cc3[nH]2)cc1 returned KCNH2 3.1 block -13, TRPV1 potentiator -5, KCNH2 WT inh 6, p53 reactivator 0%, ClpP mod 32% and TRPV1 agonist inconclusive.
`CC(C)(C)[C@H]1CCC(=O)N([C@H](CSc2ccccc2)Cc2ccccc2)CC1` gave KCNH2 3.1 block -5, TRPV1 potentiator -7, KCNH2 WT inh -4, ClpP mod 1% and TRPV1 agonist inconclusive.
Screening O=C(NN1C(=O)NC2(CCCCC2)C1=O)c1cc2cc(Cl)ccc2o1 returned KCNH2 3.1 block 3, KCNH2 WT inh -3, p53 reactivator -1% and ClpP mod -2%.
`COc1ccc2oc(C(=O)OCC(=O)NC(C)(C#N)C3CC3)c(C)c2c1` (stereo not drawn) gave KCNH2 3.1 block 1, TRPV1 potentiator -12, KCNH2 WT inh -2, p53 reactivator 2%, ClpP mod 32µM* and TRPV1 agonist 11.
For CCOC(=O)C1=C(C)NC(C)=C(C(=O)OCC)C1c1ccc(Br)o1 the results were KCNH2 3.1 block -8, TRPV1 potentiator 2, KCNH2 WT inh -10, p53 reactivator -7%, ClpP mod 3.5µM* and TRPV1 agonist 10.
Screening Cc1cc(NC(=O)c2ccc(-c3ccccc3F)o2)no1 returned KCNH2 3.1 block -198*, TRPV1 potentiator -15, KCNH2 WT inh -15, p53 reactivator 15% and TRPV1 agonist inconclusive.
For Nc1nc2ccccc2n1CCOc1ccc(Br)cc1 the results were KCNH2 3.1 block -91*, TRPV1 potentiator -1, KCNH2 WT inh 10, ClpP mod 0% and TRPV1 agonist -3.
`O=C(Nc1nnc(-c2ccccc2)s1)C1CCCN(C(=O)c2ccoc2)C1` (stereo not drawn) gave ClpP mod -18%.
Screening COc1ccc(-n2c(SCC(=O)N/N=C/c3ccccc3OCC(=O)O)nc3ccccc3c2=O)cc1 returned KCNH2 3.1 block -9, TRPV1 potentiator -9, KCNH2 WT inh 3, p53 reactivator -7%, ClpP mod -1% and TRPV1 agonist -3.
`Cc1cc(C)c2oc(C(=O)Nc3c(C)n(C)n(-c4ccccc4)c3=O)cc(=O)c2c1` gave ClpP mod 0%.
CCOC(=O)c1c(C)[nH]c(C)c1C(=O)COC(=O)/C=C/c1cccc(F)c1 was read as KCNH2 3.1 block 9, TRPV1 potentiator -13, KCNH2 WT inh 7, p53 reactivator -7%, ClpP mod -1% and TRPV1 agonist -6.
For Cc1ccc2nc(-c3ccc(NC(=O)C4CCCO4)cc3)[nH]c2c1 (stereo not drawn) the results were KCNH2 3.1 block -11, TRPV1 potentiator 8, KCNH2 WT inh -1, p53 reactivator 8%, ClpP mod 32µM* and TRPV1 agonist -3.
For CCN1CCN(CCCNC(=O)c2cn(CCOC)c(=O)c3c2c2ccccc2n3C)CC1 the results were KCNH2 3.1 block -2, TRPV1 potentiator 19, KCNH2 WT inh 33, p53 reactivator -8%, ClpP mod 3.2µM* and TRPV1 agonist -2.
Screening C1=Cc2ccccc2/C1=C(\Cc1ccncc1)Oc1ccncc1 returned ClpP mod 2%.
`CCOC(=O)C(CC)Sc1ncnc2c1c(-c1ccccc1)cn2-c1ccc(OC)cc1` (stereo not drawn) gave ClpP mod 22µM*.
For CCOC(=O)C1CCN(C(=O)c2ccc3c(=O)n4nc(Nc5ccccc5OC)sc4nc3c2)CC1 the results were KCNH2 3.1 block -75*, KCNH2 WT inh -3 and ClpP mod -2%.
For CCc1cccc(NC(=O)Cn2c(=O)n(Cc3ccccc3)c(=O)c3c(C)c(C(=O)N(C)C)sc32)c1 the results were ClpP mod -6%.
COc1ccc(OCC(=O)Nc2ccc3c(c2)nc(CCN2CCN(c4ccccn4)CC2)n3C)cc1 was read as KCNH2 3.1 block -5, KCNH2 WT inh 29 and ClpP mod -1%.
O=C(CN1C(=O)NC2(CCOc3ccccc32)C1=O)NCc1ccccc1 (stereo not drawn) was read as KCNH2 3.1 block 0, KCNH2 WT inh -11, p53 reactivator -1% and ClpP mod 11µM*.
Screening CC(NC(=O)c1ccccc1NC(=O)c1ccccc1)C(=O)N1CCOCC1 (stereo not drawn) returned KCNH2 3.1 block -6, TRPV1 potentiator 7, KCNH2 WT inh 1, p53 reactivator 6%, ClpP mod -1% and TRPV1 agonist 80*.
Screening Cc1cc(C)cc(C(O)c2ncc(-c3ccccc3C(F)(F)F)[nH]2)c1 (stereo not drawn) returned ClpP mod -1%.
CC(NC(=O)c1c(N)[nH]c(C(=O)c2ccccc2)c1-c1ccccc1Br)c1cccc2ccccc12 (stereo not drawn) was read as ClpP mod 2%.
Screening COc1cc(/C=C/C(=O)Nc2nnc(CC(C)C)s2)cc(OC)c1OC returned KCNH2 3.1 block 8, TRPV1 potentiator 3, KCNH2 WT inh -7, p53 reactivator -1%, ClpP mod 35µM* and TRPV1 agonist 4.
For O=C(Nc1ccc(F)cc1)C1CCN(c2nc3ccccc3n3cccc23)CC1 the results were ClpP mod -11%.
Screening COc1ccc(-n2nc(C(=O)NCc3ccco3)c3c4ccccc4n(C)c3c2=O)cc1 returned KCNH2 3.1 block 12, TRPV1 potentiator 11, p53 reactivator -7%, ClpP mod 4% and TRPV1 agonist -4.
For CC(Sc1nc(-c2ccccc2)c(-c2ccccc2)[nH]1)C(=O)NCC1CCCO1 (stereo not drawn) the results were KCNH2 3.1 block 14, KCNH2 WT inh 0 and ClpP mod 28µM*.
